For 58 compounds, activity change, negative = inhibition results are on record in PubChem BioAssay AID504652 (National Center for Advancing Translational Sciences (NCATS), 2011).

Screen size: about 360,000 compounds; about 11,000 (3.1%) were called active. The sample as a whole holds a higher share of actives than the screen did. Values without a mark were called inactive. No stated cut-off is given here; in the data, active means activity change below about -30%; inactive means the rest.
On the % scale 0 is the no-effect control and ±100 the full control effect.

Chain of D(1A) dopamine receptor (Homo sapiens) (P21728 whole entry, looked up): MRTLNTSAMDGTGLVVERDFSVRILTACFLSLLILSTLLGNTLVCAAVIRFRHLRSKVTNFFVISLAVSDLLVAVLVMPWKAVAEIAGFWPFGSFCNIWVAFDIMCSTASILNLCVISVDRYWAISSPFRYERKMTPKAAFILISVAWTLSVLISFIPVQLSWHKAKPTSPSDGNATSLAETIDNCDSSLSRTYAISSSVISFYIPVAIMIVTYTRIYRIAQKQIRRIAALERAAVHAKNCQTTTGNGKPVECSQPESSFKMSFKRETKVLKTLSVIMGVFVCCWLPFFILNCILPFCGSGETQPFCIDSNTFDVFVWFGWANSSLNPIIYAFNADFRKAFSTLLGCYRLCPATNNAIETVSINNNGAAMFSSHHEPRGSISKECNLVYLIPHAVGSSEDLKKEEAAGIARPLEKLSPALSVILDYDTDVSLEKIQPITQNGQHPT

The experiment addresses D(1A) dopamine receptor (Homo sapiens) (UniProt P21728). As to the kind of experiment: Antagonist of Human D 1 Dopamine Receptor: qHTS. The settings on record: HEK293 TREx D1 cells, calcium flux, dopamine EC80; at 10 µM; stronger effect = lower value. Summed up: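 Calcium flux readout: force-coupled, inducible Hek293 Trex D1 line, cells induced overnight at 30 C with tetracycline, dye-loaded 30–90 min at RT. Antagonism scored against EC80 dopamine challenge given 180 s after compound.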
A general note: qHTS replaces the single test concentration by a dilution series.
Consider `O=C(NCc1ccco1)c1cc2sccc2n1Cc1ccc(F)cc1`, for which the activity change, negative = inhibition is -8.06%.

As for `COc1cc(C(CC(=O)NCCC(C)C)N2Cc3ccccc3C2=O)cc(OC)c1OC` (stereo not drawn), the activity change, negative = inhibition was -5.18%.

Consider `CCCS(=O)(=O)Nc1cccc(-c2cn3ccsc3n2)c1`, for which the activity change, negative = inhibition is -4.71%.

As to `NS(=O)(=O)c1ccc(CNC(=O)c2cccc(S(=O)(=O)N3CCc4ccccc43)c2)cc1`, the activity change, negative = inhibition is -4.68%.

Turning to `Fc1ccc(CNc2nc3ccccc3n3nnnc23)cc1`, the activity change, negative = inhibition is -50.2% (active).

For `O=C(Nc1ccc(S(=O)(=O)N2CCCCC2)cc1)C1CCN(C(=O)c2ccc(F)cc2)CC1`, the activity change, negative = inhibition was -10.9%.

For `CC1Cc2cc(S(=O)(=O)CCC(=O)NCc3ccc(Cl)cc3)ccc2N1C(=O)C1CC1` (stereo not drawn), the activity change, negative = inhibition was -19.3%.

On to `COc1ccc(OCC(=O)OCCN(C)C)cc1`, for which the activity change, negative = inhibition is -9.23%.

Regarding `CSCCC(NC(=O)c1ccccc1)C(=O)N1CCN(Cc2ccc(Cl)cc2)CC1` (stereo not drawn), the activity change, negative = inhibition is 18.2%.

Regarding `NS(=O)(=O)c1ccc(NS(=O)(=O)/C=C/c2ccccc2)cc1`, the activity change, negative = inhibition is 4.29%.

Consider `Cc1ccc(S(=O)(=O)c2c(N)n(C)c3nc4ccccc4nc23)cc1`, for which the activity change, negative = inhibition was -3.59%.

For `O=C(Nc1ccccc1F)c1ccccc1-c1ccc(C(F)(F)F)cc1`, the activity change, negative = inhibition was -10%.

As for `COc1ccc(C(=O)C2CCCN(Cc3cccn3-c3ccccn3)C2)c(C)c1` (stereo not drawn), the activity change, negative = inhibition was -34.5% (active).

In the case of `Cc1ccc(CNC(=O)c2cc(-c3ccccc3C)n(CC3CC(c4cccc([N+](=O)[O-])c4)=NO3)n2)cc1` (stereo not drawn), the activity change, negative = inhibition was -15.8%.

For `CC(C)c1ccc(NC(=O)C2CCN(c3nc(-c4ccc(C(C)C)cc4)no3)CC2)cc1`, the activity change, negative = inhibition was -20.6%.

On to `O=C(CCc1nc(CN2CCN(S(=O)(=O)c3ccc(Br)cc3)CC2)no1)N1CCCCC1`, for which the activity change, negative = inhibition was -0.355%.

In the case of `CC(C)CC(NS(=O)(=O)c1ccc2c(c1)oc(=O)n2C)C(=O)NCc1ccccc1Cl` (stereo not drawn), the activity change, negative = inhibition is 14.8%.

Regarding `O=C(COc1ccccc1F)OCc1cc(=O)n2nc(C3CCCCC3)sc2n1`, the activity change, negative = inhibition is 11%.

For `Cc1cc(C=O)c(C)n1-c1ccc(NC2CCCCC2)c([N+](=O)[O-])c1`, the activity change, negative = inhibition is -2.05%.

As for `Cc1ccc(-n2c(C)cc(/C=N/Nc3ccc([N+](=O)[O-])cn3)c2C)c(C)c1`, the activity change, negative = inhibition is -44.1% (active).

As for `CCc1cccc(NC(=O)CCC(=O)O)c1`, the activity change, negative = inhibition was -45.7% (active).

`COc1ccccc1-c1cc(C(F)(F)F)nc(S(=O)(=O)CCCC(=O)Nc2cc(C)ccc2O)n1`: the activity change, negative = inhibition is -0.269%.

`O=C(CSc1ccccc1)Nc1cccc(S(=O)(=O)N2CCCCC2)c1`: the activity change, negative = inhibition was -39.5% (active).

Consider `COc1ccc(N2CCN(C(=O)CCSCc3ccccc3F)CC2)cc1`, for which the activity change, negative = inhibition is -20.6%.

With `CCc1ccccc1OCCSc1nc(-c2cccs2)nc2cc(=O)[nH]n12`, the activity change, negative = inhibition is -43.9% (active).

As for `COCc1ccc(C(=O)N2CCc3c([nH]c4ccccc34)C2c2ccccn2)s1` (stereo not drawn), the activity change, negative = inhibition was -33.8% (active).

In the case of `CSc1ccc(CCNC(=O)c2cc(C)nc3c2c(C)nn3-c2cccc(F)c2)cc1`, the activity change, negative = inhibition was -11.8%.

As to `COc1ccc(C)cc1NC(=O)C(=O)NCCc1sc(-c2cccc(C)c2)nc1C`, the activity change, negative = inhibition was -28.6%.

`O=C(Cn1cnc2c(oc3ccccc32)c1=O)Nc1ccc(OC(F)(F)F)cc1`: the activity change, negative = inhibition is 17.3%.

Consider `COC(=O)CN1C(=O)CSc2ccc(S(=O)(=O)Nc3cc(C)ccc3C)cc21`, for which the activity change, negative = inhibition is 7.51%.

As to `C/C(N)=C(/C#N)C(=O)COC(=O)C1=NN(c2ccccc2)C(=O)CC1`, the activity change, negative = inhibition was -6.72%.

On to `O=C(NCCNc1ccc([N+](=O)[O-])cc1)c1cccc2c(Br)cccc12`, for which the activity change, negative = inhibition was -63.4% (active).

Take `CCOc1ccccc1NC(=O)CSc1ncc(S(=O)(=O)c2ccc(C(C)(C)C)cc2)c(=O)[nH]1`: the activity change, negative = inhibition is 10.4%.

On to `O=C(NCc1ccco1)c1nc2ncccn2n1`, for which the activity change, negative = inhibition was 8.67%.

In the case of `OCc1ccc(OCCCOc2cccc3cccnc23)cc1`, the activity change, negative = inhibition was -4.17%.

With `Cc1ccc(-c2nc(SCc3ccc(Br)cc3)n3[nH]c(=O)cc3n2)cc1`, the activity change, negative = inhibition was -5.43%.

With `O=[N+]([O-])c1ccc(N2CCN(c3ccc(O)cc3)CC2)c(Cl)c1`, the activity change, negative = inhibition was -19%.

Regarding `Cc1ccc(C(=O)Nc2ccc(OCc3cc(=O)n4c5c(sc4n3)CCCC5)cc2)cc1`, the activity change, negative = inhibition was -13.4%.

As for `COc1ccc([C@H]2CC(=O)C=C(/C=C/c3ccccc3)C2)cc1`, the activity change, negative = inhibition is 3.37%.

With `COc1ccc(NC(=O)CSc2nc3ccccc3[nH]2)cc1`, the activity change, negative = inhibition is 7.52%.

Regarding `O=C(O)c1cc(S(=O)(=O)N(Cc2ccccc2)c2cccc(C(F)(F)F)c2)ccc1Cl`, the activity change, negative = inhibition was 3.45%.

Take `Cc1ccccc1Nc1nn2c(=O)c3ccc(C(=O)NCCc4ccc(Cl)cc4)cc3nc2s1`: the activity change, negative = inhibition was -2.1%.

For `O=C(NCc1ccc(Cl)cc1)c1ccc2c(c1)nnn2C1CCCC1`, the activity change, negative = inhibition was -8.94%.

In the case of `COc1ccc2c(C)cc(SCC(=O)NCC3CCCO3)nc2c1` (stereo not drawn), the activity change, negative = inhibition is -21.4%.

On to `Cc1ccc(NC(=O)CSc2nc3c([nH]c4ccccc43)c(=O)n2-c2ccccc2)cc1Cl`, for which the activity change, negative = inhibition is -8.44%.

`O=[N+]([O-])c1cc(-c2nc(-c3ccccc3)no2)ccc1NCc1ccco1`: the activity change, negative = inhibition was -9.94%.

Regarding `COc1ccc(C2=NOC(Cn3nc(C(=O)NCc4ccc5c(c4)OCO5)cc3-c3ccccc3)C2)cc1` (stereo not drawn), the activity change, negative = inhibition was -33.6% (active).

`CC(Nc1nc(N2CCN(CCO)CC2)nc2ccccc12)c1ccccc1` (stereo not drawn): the activity change, negative = inhibition was 2.98%.

With `O=C(CCn1c(=O)[nH]c2ccccc2c1=O)NCCCN1CCN(c2cccc(Cl)c2)CC1`, the activity change, negative = inhibition was -49% (active).

As to `Cc1cc(OCCCN2CCN(Cc3ccccc3)CC2)ccc1[N+](=O)[O-]`, the activity change, negative = inhibition is -35.7% (active).

Consider `COc1ccc(CNC(=O)Cn2nnc(-c3ccccc3F)n2)cc1`, for which the activity change, negative = inhibition is 7.31%.

In the case of `COc1ccccc1NC(=O)C1=C(C)Nc2ncnn2C1c1sccc1C` (stereo not drawn), the activity change, negative = inhibition was 2.71%.

As for `S=c1[nH]nc(-c2ccco2)n1/N=C/c1ccc(Br)s1`, the activity change, negative = inhibition is -38.6% (active).

Turning to `COc1cc(NC(=O)CCn2nc(C)cc2C)cc(OC)c1OC`, the activity change, negative = inhibition was 34.5%.

As to `CCOC(=O)c1c(CN2CCOCC2)n(-c2ccccc2)c2ccc(O)cc12`, the activity change, negative = inhibition is 2.3%.

For `CCOC(=O)c1c(C)c(C(=O)NCCc2ccc(S(N)(=O)=O)cc2)c(C)n1CC`, the activity change, negative = inhibition is -3.79%.

Take `CCc1ccc(CNC(=O)c2cc3c(=O)n(CC)c4ccccc4c3s2)cc1`: the activity change, negative = inhibition is 11%.

As for `Cc1ccc(Cl)cc1N1CCN(C(=O)C2CCC(CNS(=O)(=O)c3cccs3)CC2)CC1` (stereo not drawn), the activity change, negative = inhibition is 4.96%.
